# Laboratory results from the supplement of paper PMC12067093, “Discovery and optimisation of a covalent ligand for TRIM25 and its application to targeted protein ubiquitination” (Chemical Science, 2025).
# About 21,000 targets were measured; listed, in parts, are those with the largest changes and a random draw of the rest.
# Compound: CC1Cc2ccccc2N1C(=O)C1CCCN(C1)C(=O)CCl (mixture of isomers) [TRIM25 ligand 11 (diastereomer mixture)]
# Experiment: probe-labelled cysteine peptide fold change vs DMSO (competition) (log2 fold change); higher = less target engagement (more negative = stronger competition)
# Conditions: THP-1, incubation time: 4 h
# 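Note: competitive chemoproteomic profiling in live THP-1 cells with an iodoacetamide desthiobiotin (IA-DTB) probe, comparing probe-labelled peptide intensities in compound-treated cells against DMSO-treated controls.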
# Sequence of UniProt O14880 (O14880 whole entry, looked up): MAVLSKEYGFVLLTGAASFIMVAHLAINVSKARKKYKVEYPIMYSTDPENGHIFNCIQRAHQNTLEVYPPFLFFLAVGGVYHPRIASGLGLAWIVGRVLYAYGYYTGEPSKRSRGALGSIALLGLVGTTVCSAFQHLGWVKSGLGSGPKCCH
# Sequence of UniProt O95396 (O95396 whole entry, looked up): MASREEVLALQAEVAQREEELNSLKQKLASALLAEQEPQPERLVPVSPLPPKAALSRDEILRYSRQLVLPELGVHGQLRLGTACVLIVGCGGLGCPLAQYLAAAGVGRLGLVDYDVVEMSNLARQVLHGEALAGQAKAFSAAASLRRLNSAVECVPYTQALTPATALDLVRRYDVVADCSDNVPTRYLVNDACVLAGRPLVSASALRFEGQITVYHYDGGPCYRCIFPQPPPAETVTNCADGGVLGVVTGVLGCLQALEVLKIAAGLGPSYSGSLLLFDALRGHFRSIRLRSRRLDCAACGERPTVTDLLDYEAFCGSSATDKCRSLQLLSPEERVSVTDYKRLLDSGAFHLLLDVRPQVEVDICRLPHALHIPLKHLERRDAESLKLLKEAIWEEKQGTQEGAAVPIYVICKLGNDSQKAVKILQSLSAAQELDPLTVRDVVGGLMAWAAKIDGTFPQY
# Sequence of UniProt P49959 (P49959 whole entry, looked up): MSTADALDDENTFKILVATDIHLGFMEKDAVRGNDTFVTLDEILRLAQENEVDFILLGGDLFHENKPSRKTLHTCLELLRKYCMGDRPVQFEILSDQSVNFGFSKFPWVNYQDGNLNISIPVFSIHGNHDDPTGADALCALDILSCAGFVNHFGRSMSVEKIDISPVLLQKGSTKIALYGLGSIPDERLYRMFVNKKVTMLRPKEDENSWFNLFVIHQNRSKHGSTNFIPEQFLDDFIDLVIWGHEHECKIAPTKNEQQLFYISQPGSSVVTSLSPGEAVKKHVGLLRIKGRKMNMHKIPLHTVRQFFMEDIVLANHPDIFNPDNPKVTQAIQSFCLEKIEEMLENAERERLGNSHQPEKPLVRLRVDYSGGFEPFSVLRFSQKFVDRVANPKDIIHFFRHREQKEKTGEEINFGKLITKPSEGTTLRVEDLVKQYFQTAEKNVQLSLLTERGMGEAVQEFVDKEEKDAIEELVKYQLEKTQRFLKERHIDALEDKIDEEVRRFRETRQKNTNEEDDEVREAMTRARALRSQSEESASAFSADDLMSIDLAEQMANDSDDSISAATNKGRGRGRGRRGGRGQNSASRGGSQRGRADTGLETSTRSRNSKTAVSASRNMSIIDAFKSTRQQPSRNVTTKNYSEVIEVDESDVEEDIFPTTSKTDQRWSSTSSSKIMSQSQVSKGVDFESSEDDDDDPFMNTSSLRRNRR
# Sequence of UniProt Q13615 (Q13615 whole entry, looked up): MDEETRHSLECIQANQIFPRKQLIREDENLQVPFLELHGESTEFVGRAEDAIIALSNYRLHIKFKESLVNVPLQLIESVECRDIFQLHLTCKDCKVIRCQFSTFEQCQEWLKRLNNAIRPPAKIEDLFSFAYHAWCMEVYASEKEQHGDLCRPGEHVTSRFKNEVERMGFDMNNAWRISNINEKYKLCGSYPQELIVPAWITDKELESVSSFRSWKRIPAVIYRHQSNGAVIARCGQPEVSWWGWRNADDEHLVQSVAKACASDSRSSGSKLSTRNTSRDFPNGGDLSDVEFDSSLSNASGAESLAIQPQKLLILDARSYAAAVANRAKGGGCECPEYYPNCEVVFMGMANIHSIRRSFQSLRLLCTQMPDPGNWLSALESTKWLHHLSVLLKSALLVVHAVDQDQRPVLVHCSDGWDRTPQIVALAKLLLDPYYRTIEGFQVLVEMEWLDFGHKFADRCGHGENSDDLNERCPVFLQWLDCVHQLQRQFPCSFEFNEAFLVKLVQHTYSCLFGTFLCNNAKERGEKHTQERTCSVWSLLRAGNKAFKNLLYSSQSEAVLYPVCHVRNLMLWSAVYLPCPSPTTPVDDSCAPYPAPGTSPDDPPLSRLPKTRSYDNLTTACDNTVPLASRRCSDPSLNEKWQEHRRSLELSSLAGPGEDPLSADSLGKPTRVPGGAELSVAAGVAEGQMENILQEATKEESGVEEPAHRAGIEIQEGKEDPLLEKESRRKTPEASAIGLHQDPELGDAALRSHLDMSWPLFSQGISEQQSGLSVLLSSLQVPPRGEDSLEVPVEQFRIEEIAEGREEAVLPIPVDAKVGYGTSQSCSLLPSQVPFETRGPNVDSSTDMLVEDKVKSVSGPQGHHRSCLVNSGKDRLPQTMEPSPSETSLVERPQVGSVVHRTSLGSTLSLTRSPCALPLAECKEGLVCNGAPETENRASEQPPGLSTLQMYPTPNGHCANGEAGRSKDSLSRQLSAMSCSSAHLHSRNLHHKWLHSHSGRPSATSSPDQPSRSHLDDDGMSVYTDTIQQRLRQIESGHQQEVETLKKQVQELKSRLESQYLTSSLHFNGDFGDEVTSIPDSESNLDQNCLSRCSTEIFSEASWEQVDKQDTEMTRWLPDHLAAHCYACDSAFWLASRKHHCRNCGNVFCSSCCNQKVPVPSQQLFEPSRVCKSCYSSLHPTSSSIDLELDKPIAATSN
# Sequence of UniProt Q9HCE1 (Q9HCE1 whole entry, looked up): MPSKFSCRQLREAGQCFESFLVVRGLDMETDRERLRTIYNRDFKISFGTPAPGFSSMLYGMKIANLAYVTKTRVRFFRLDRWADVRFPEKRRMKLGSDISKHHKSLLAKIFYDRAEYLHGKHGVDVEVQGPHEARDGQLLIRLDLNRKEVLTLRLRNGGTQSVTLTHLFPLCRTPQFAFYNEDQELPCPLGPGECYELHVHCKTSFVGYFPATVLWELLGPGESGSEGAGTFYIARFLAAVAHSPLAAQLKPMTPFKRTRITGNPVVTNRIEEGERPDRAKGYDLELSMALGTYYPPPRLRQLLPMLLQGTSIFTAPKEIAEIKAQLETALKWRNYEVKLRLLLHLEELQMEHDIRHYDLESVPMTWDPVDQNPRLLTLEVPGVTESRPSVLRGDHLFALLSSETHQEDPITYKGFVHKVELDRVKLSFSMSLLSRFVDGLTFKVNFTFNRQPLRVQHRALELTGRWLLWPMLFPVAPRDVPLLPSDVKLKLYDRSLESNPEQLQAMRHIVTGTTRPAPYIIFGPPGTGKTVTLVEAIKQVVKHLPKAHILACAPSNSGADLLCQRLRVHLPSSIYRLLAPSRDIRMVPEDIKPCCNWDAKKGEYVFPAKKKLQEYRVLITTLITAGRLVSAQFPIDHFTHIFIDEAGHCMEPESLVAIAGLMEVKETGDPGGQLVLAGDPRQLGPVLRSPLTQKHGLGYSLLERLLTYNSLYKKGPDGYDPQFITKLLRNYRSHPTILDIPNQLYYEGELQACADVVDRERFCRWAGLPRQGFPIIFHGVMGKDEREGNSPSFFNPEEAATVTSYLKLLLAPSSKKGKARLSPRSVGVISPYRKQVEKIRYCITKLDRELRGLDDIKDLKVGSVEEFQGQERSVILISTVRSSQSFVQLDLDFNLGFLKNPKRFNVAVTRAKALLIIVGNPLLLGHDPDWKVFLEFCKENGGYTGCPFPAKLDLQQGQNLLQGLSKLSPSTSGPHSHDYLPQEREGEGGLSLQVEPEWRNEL
# Sequence of UniProt P33992 (P33992 whole entry, looked up): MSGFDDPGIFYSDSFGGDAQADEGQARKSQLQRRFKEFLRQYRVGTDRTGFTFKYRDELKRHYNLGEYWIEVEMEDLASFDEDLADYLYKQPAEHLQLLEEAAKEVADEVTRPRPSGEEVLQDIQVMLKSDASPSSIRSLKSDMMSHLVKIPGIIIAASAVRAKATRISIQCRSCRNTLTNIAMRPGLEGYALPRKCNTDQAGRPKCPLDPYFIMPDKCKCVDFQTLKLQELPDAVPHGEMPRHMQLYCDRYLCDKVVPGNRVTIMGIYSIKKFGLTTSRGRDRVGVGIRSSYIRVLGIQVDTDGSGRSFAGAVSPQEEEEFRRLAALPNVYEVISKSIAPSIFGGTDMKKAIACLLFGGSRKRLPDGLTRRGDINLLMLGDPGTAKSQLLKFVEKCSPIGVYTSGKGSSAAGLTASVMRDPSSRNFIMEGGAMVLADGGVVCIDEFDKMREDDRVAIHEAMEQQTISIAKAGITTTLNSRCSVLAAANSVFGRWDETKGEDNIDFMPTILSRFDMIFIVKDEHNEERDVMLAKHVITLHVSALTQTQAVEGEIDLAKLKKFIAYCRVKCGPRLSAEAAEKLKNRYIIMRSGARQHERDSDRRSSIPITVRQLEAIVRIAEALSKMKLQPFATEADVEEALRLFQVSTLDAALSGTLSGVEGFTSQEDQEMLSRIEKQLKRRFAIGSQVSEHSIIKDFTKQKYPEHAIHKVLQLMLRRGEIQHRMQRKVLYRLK
# Sequence of UniProt Q8NA29 (Q8NA29 whole entry, looked up): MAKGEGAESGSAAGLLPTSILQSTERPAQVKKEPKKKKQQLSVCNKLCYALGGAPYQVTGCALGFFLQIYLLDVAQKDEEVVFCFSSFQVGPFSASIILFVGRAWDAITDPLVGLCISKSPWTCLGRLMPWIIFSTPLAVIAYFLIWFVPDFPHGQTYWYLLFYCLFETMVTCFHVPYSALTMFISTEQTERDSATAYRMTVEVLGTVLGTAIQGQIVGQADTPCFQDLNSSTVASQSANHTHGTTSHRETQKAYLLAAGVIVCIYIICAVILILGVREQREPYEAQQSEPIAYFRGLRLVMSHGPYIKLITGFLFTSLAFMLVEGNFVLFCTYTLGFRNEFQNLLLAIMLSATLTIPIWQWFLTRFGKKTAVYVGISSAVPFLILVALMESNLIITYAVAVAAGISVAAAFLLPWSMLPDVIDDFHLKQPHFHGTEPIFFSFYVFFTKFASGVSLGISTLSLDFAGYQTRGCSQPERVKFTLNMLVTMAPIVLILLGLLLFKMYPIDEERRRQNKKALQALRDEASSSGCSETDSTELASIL
Target,probe-labelled cysteine peptide fold change (10 µM),probe-labelled cysteine peptide fold change (50 µM)
MTMR3_Q13615_188_LCGSYPQELIVPAWITDK (UniProt Q13615),0.105,0.265
MSH6_P52701_1158+1165_QAGLLAVMAQMGCYVPAEVCR (UniProt P52701),-0.115,-0.66
MCM5_P33992_221_CVDFQTLK (UniProt P33992),-0.0141,0.0951
MFSD2A_Q8NA29_44_KQQLSVCNK (UniProt Q8NA29),-0.207,-0.294
MOV10_Q9HCE1_172_NGGTQSVTLTHLFPLCR (UniProt Q9HCE1),0.234,0.148
MATR3_P43243_230_CRDDSFFGETSHNYHK (UniProt P43243),0.0188,-0.0509
LYAR_Q9NX58_30_NCECLSCIDCGK (UniProt Q9NX58),-0.0598,-0.0603
MYH3_P11055_1412_CASLEK<|>MYH1_P12882_1415_CASLEK<|>MYH8_P13535_1414_CASLEK<|>MYH2_Q9UKX2_1417_CASLEK<|>MYH13_Q9UKX3_1415_CASLEK<|>MYH4_Q9Y623_1415_CASLEK (UniProt Q9Y623+Q9UKX3+Q9UKX2+P13535+P12882+P11055),0.356,0.307
MGST3_O14880_56_YKVEYPIMYSTDPENGHIFNCIQR (UniProt O14880),0.0746,-0.113
MRE11_P49959_249_HGSTNFIPEQFLDDFIDLVIWGHEHECK (UniProt P49959),-0.0677,-0.0212
MATR3_P43243_821_NTHCSSLPHYQK (UniProt P43243),0.121,-0.196
MOCS3_O95396_193_YLVNDACVLAGRPLVSASALR (UniProt O95396),-0.0913,-0.0185
